VACV Venus inh: qHTS for Stage-Specific Inhibitors of Vaccinia Orthopoxvirus: Venus Reporter Primary qHTS | hit rate 0.46% among 330,000 | Potency, µM (series often up to 36.5 µM), without a hit: top-dose activity change, negative = inhibition, hits mostly inhibitors | AID 720580, 2013 | Vaccinia virus Venus reporter expression, fluorescence; calls by dose curve; tested in A549 cells; also: potency is read from the fitted curve at half-maximal effect; nearly all actives have a fitted effect of over 30% in size
Lassa entry inh: qHTS for Inhibitors of binding or entry into cells for Lassa Virus; Lassa virus pseudotype entry inhibition, cell reporter; Potency, µM (titrated, usually from 37.9 µM), without a hit: at the highest dose activity change, negative = inhibition, usual class: inhibitors; hit rate 1.2% among 300,000; calls by dose curve; tested in HEK293 cells; also: potency is read from the fitted curve at half-maximal effect; nearly all actives have a fitted effect of over 50% in size
HCMV inh: qHTS Assay for inhibitors of the human cytomegalovirus (HCMV); HFF cells, HCMV-luciferase reporter, 72 h; active compounds read low; activity change, negative = inhibition, % at 57.5 µM; hit rate 4.5% among 410,000; AID 1259415, 2018; in the data active = activity change below about -60%; inconclusive = no clear call, values can overlap the other calls; inactive = above about -39%
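Luciferase read-out from HCMV-luciferase-infected HFFs (MOI 1 PFU/cell) 72 h post infection at 37C; compounds added after 16 h cell attachment; activity normalized between buffer-only basal and Salinomycin (10uM) inhibitor controls.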
Vaccinia mCherry: qHTS for Stage-Specific Inhibitors of Vaccinia Orthopoxvirus: mCherry Reporter Primary qHTS; AID 720579, 2013; Vaccinia virus mCherry reporter infection, fluorescence; Potency, µM (doses to about 36.5 µM), without a hit: at the highest dose activity change, negative = inhibition, most hits filed as inhibitors; hit rate 0.63% among 310,000; calls by dose curve; tested in A549 cells; also: potency is read from the fitted curve at half-maximal effect; nearly all actives have a fitted effect of over 35% in size
HCV inhibitor: qHTS Assay for Inhibitors of Hepatitis C Virus (HCV); AID 651820, 2012; Potency, µM (series often up to 41.8 µM), for the others: at the top dose activity change, negative = inhibition, most hits filed as inhibitors; hit rate 3.4% among 340,000; Huh7.5.1 HCVcc-Cre infection, luciferase reporter, 44 h; active = well fitted inhibition curve with a large enough effect; inconclusive = small, poorly fitted or top-dose-only effect, or another doubt; inactive = no such curve, though single readings can be large or run the other way; also: potency is read from the fitted curve at half-maximal effect
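Antiviral activity was scored by luciferase reporter output from cells infected with HCVcc-Cre (~0.5 moi) in presence of compound, 44 h infection period, cells seeded 1,000/well 4 h prior.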
Marburg entry inh: qHTS for inhibitors of binding or entry into cells for Marburg Virus; Marburg virus pseudotyped entry inhibition, cell reporter; AID 540276, 2011; hit rate 1.8% among 300,000; Potency, µM (doses to about 37.8 µM), for inactives: at the top dose activity change, negative = inhibition, most hits filed as inhibitors; calls by dose curve; tested in HEK293 cells; also: potency is read from the fitted curve at half-maximal effect
* marks the source's active call; other numbers are inactive results; i = inactive; ? = inconclusive; nt = not tested or not shown; [ ] = another dose, or the depositor's remark. Sampled rows, rich in hits. Any-hit rate of the full collection: about 7.8%. % is scaled to controls: 0 for no effect and ±100 for the full control effect.

SMILES	VACV Venus inh	Lassa entry inh	HCMV inh	Vaccinia mCherry	HCV inhibitor	Marburg entry inh
Cc1cc(N2CCC(C)CC2)nc2ccc(NC(=O)Cc3c(F)cccc3Cl)cc12	-11%	9%[46.1 µM]	-28	-11%	nt	2%[46.1 µM]
Cc1cc(NC(=O)c2ccc(C)s2)n(-c2nc3ccccc3[nH]2)n1	?	9%	-74*	-11%	?	10%
CCOc1ccc(N2CC(O)(c3cccs3)[N+]3=C2CCCC3)cc1 (stereo not drawn)	-1%	-1%	-9	-5%	-7%	5.6µM*
CC(C)c1ccc(N2C(=O)NC(=O)/C(=C/C=C/c3ccco3)C2=O)cc1	42%	?	-101*	4%	?	?
Cc1c(C(=O)NCc2ccco2)sc2nc(-c3ccccc3)cn12	?	nt	18	-13%	10µM*	nt
CC1=C(C)CS(=O)N(c2ccc(S(N)(=O)=O)cc2)C1 (stereo not drawn)	-18%	?	31	i	18%	1%
Cc1ccc(NC(=O)Cn2c(=O)n(Cc3nc(-c4ccccc4)no3)c(=O)c3ccccc32)c(C)c1	-13%	14%[46.1 µM]	16	-2%	nt	nt
Cc1oc2ccc(O)c(CN3CCOCC3)c2c1C(=O)Nc1ccc(C(C)C)cc1	-11%	?	28	-19%	nt	?
O=C(Nc1cccc(S(=O)(=O)N2CCCCC2)c1)c1cc(=O)[nH]c2ccccc12	-7%	19%	4	0%	?	-10%
O=C(NN=C1CCCC1)c1[nH]c2ccc(Cl)cc2c1-c1ccccc1	-25%	?	-92*	-27%	1%	?
Cc1nc2ccc(S(=O)(=O)CCC(=O)Nc3ccc(C(C)C)cc3)cc2s1	-9%	16%[46.1 µM]	-23	-8%	nt	nt
CC(C)c1ccc(NC(=O)CN(C)C2=NS(=O)(=O)c3ccccc32)cc1	-17%	nt	-19	i	nt	nt
COc1cccc(-c2nn(C)c3sc(C(=O)NCc4ccco4)cc23)c1	?	?	32	-14%	7.1µM*	8%
COc1ccc(OCc2cc(C(=O)N(C)C(C)c3ccon3)no2)c(Cl)c1 (stereo not drawn)	-19%	3%	-93*	-3%	-14%	-7%
CCCOc1ccc(CNC(=O)C2CCN(C(=O)c3sccc3-n3cccc3)CC2)cc1	-14%	nt	-34	-13%	nt	-8%[46.1 µM]
OCCCc1ccc(O)c(O)c1	-2%	nt	0	-5%	-11%	nt
CC(=O)NCCc1ccc(S(=O)(=O)Nc2ccc3c(c2)OCCO3)cc1	18%	-4%[46.1 µM]	-64*	0%	-4%	9%[46.1 µM]
CCCc1c(-c2ccc(F)cc2)ncn1Cc1ccccc1OC	-17%	nt	?	-17%	nt	nt
Cc1ccc(S(C)(=O)=O)cc1C(=O)Nc1cccc(S(=O)(=O)N2CCCCCC2)c1	nt	nt	-30	nt	?	nt
C[C@@H]1CCCCO[C@H](CN(C)C(=O)CCC(F)(F)F)[C@H](C)CN([C@@H](C)CO)C(=O)c2cc(NS(=O)(=O)c3ccc(Cl)cc3)ccc2O1	nt	nt	13	nt	nt	nt
COc1ccc(OC)c(-c2noc(N3CCN(c4ccc(Cl)cc4)CC3)n2)c1	-17%	-2%[46.1 µM]	-26	-14%	nt	nt
O=c1c2ccccc2nc(-c2ccco2)n1Cc1ccccc1	nt	0%	102	nt	5%	18%
CCOc1ccc(C(=O)NCC(c2ccc(Cl)cc2)N2CCCCC2)cc1 (stereo not drawn)	-12%	-8%[46.1 µM]	-2	-1%	nt	?
O=C1N/C(=N/N=C/c2ccc(O)cc2)SC1Cc1ccccc1 (stereo not drawn)	-7%	1.5µM*	0	?	23%	0%
Cc1cccc(-c2nnc(SCC(=O)N3c4ccccc4CCc4ccccc43)n2C)c1	-10%	-27%	-70*	-11%	?	?
Cc1cc(C(=O)Cn2nc(C(=O)O)c3ccccc3c2=O)c(C)n1CCc1ccc(F)cc1	-20%	?	-32	-20%	-11%	5.6µM*
